Measured values taken from the supplement of paper PMC8047044.
Counter-ions that a name gives are not always drawn.

Each compound was assayed on Neuro-2a (assay: neurite formation score, plate-normalized to DMSO control mean 5.04 (score (0-8 scale)); higher = more or longer neurites). Conditions: 0.1 µM.
Procedure: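 Neuro-2a mouse neuroblastoma cells in PLL-coated 96-well plates were pre-treated for 1 h in DMEM(+) with each kinase inhibitor at 0.1 µM, then switched to serum-free DMEM(-) with inhibitor to induce neurite outgrowth and fixed about 2-3 h later. Three blinded observers scored neurite formation from 0 (no neurites) to 8 (long neurites on almost all cells).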

Row | Structure (SMILES) | neurite formation score
1 | Cc1cc(Nc2cc(CN3CCOCC3)c3nc(C)c(Cc4ccc(Cl)cc4F)n3n2)n[nH]1 | 5.25
2 | CCc1cncnc1N1CCN(Cc2nc3ccc(C(F)(F)F)cc3[nH]2)CC1 | 4.42
3 | C[C@H]1[C@H](C)CC[C@]2(C(=O)O)CC[C@]3(C)C(=CC[C@@H]4[C@@]5(C)C[C@@H](O)[C@H](O)[C@@](C)(CO)[C@@H]5CC[C@]43C)[C@H]12 [Asiatic acid] | 5.08
4 | Cc1cn(-c2cc(NC(=O)c3ccc(C)c(Nc4nccc(-c5cccnc5)n4)c3)cc(C(F)(F)F)c2)cn1 [Nilotinib(AMN-107)] | 5.21
5 | CNC(=O)c1ccccc1Nc1nc(Nc2ccc(N3CCOCC3)cc2OC)ncc1Cl | 4.58
6 | COc1cc2nccc(Oc3ccc(NC(=O)Nc4ccc(F)cc4F)c(F)c3)c2cc1OC | 4.38
7 | O=C(Nc1ccc2[nH]nc(-c3ccncc3)c2c1)[C@@H]1CCN(CC(=O)N2CCN(c3ccc(-c4ncccn4)cc3)CC2)C1 | 5.09
8 | O=C(Nc1cccc(Cl)c1)Nc1ncc(CCNc2ncnc3ccsc23)s1 [SNS-314 Mesylate] | 4.58
9 | CCCCCCCCc1ccc(CCC(N)(CO)CO)cc1 [Fingolimod (FTY720)] | 4.25
10 | Oc1cccc(-c2nc(N3CCOCC3)c3oc4ncccc4c3n2)c1 [PI-103 Hydrochloride] | 5.25
11 | Cc1ccc(C(=O)Nc2ccc(CN3CCN(C)CC3)c(C(F)(F)F)c2)cc1C#Cc1cnc2cccnn12 | 3.88
12 | O=C(NCCCNc1nc(Nc2cccc(CN3CCOCC3)c2)ncc1C1CC1)C1CCC1 | 5.25
13 | Cc1ccc(-c2nn(C(C)(C)C)c3ncnc(N)c23)cc1 | 3.54
14 | O=C1NC(=O)C(=Cc2ccc(-c3ccc(F)cc3)o2)S1 (stereo in doubt) | 3.08
15 | O=c1cc(N2CCOCC2)oc2c(-c3cccc4c3sc3ccccc34)cccc12 | 4.21
16 | CCS(=O)(=O)Nc1ccc2[nH]c(O)c(C(=Nc3ccc(CN4CCCCC4)cc3)c3ccccc3)c2c1 [Hesperadin] | 3.92
17 | CNC(=O)CN1CCC(Oc2cc3c(Nc4cccc(Cl)c4F)ncnc3cc2OC)CC1 [AZD8931 (Sapitinib)] | 4.25
18 | Nc1nccc(Oc2ccc(NC(=O)c3c[nH]cc(-c4ccc(F)cc4)c3=O)cc2F)c1Cl | 4.92
19 | CCN(CCCOc1ccc2c(Nc3cc(CC(=O)Nc4cccc(F)c4)[nH]n3)ncnc2c1)CCOP(=O)(O)O | 4.71
20 | CCn1c2ccccc2c2cc(Nc3ccnc(NCCCN4CCOCC4)n3)ccc21 | 3.42
21 | COc1ccc2c(OCc3nnc4ccc(-c5ccccc5)nn34)ccnc2c1 | 5.75
22 | Cc1ccccc1-n1c(Cn2nc(-c3cccc(O)c3)c3c(N)ncnc32)nc2cccc(C)c2c1=O | 4.75
